# Compound activity deposited in PubChem BioAssay by National Center for Advancing Translational Sciences (NCATS).
# An excerpt weighted towards active compounds, which were near 21% of everything screened.
# NS1 function inh – blocks influenza NS1 protein function | actives 0.4% (n = 270,000) | Potency, µM (highest dose often 46.1 µM), inactives show at the top dose activity, positive = more growth; further: potency means the concentration at half of the fitted maximal effect; actives are rising curves; nearly all actives have a fitted effect of over 50% in size
#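 A cell-based growth assay was used: compounds that relieve NS1-induced slow growth of budding yeast raise OD600. Assay medium was yeast nitrogen base with ammonium sulphate and -URA supplement, pH 6.0, with 2% galactose.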
# Pf growth 96h – P. falciparum growth inhibition at 96 hours. P. falciparum luciferase reporter growth, 96 h. Potency, µM (titrated, usually from 28.7 µM), for the others: at the highest dose activity change, negative = inhibition, most hits filed as inhibitors. actives 6.9% (n = 320,000); active means well fitted inhibition curve with a large enough effect; inconclusive means small, poorly fitted or top-dose-only effect, or another doubt; inactive means no such curve, though single readings can be large or run the other way; further: potency means the concentration at half of the fitted maximal effect; on the % scale 0 is the no-effect control and ±100 the full control effect
#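 P. falciparum expressing integrated firefly luciferase, in erythrocytes at 2% hematocrit, 0.05% parasitemia, incubated with compounds 96 h at 37 C, 5% CO2. Growth inhibition read as loss of luminescence; two-generation exposure targets delayed-death apicoplast inhibitors.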
# Pf growth 48h – inhibits P. falciparum growth in the first generation, 48 h; P. falciparum luciferase growth in erythrocytes, 48 h; Potency, µM (doses to about 28.7 µM), inactives show top-dose activity change, negative = inhibition, hits mostly inhibitors; actives 5.9% (n = 310,000); active means well fitted inhibition curve with a large enough effect; inconclusive means small, poorly fitted or top-dose-only effect, or another doubt; inactive means no such curve, though single readings can be large or run the other way; further: potency means the concentration at half of the fitted maximal effect; on the % scale 0 is the no-effect control and ±100 the full control effect
#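 Cell-based growth assay: transgenic P. falciparum expressing firefly luciferase, cultured in red cells within RPMI 1640 containing 0.5% w/v Albumax, 24 mM bicarbonate and gentamycin. A drop in luciferase activity indicates inhibition.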
# Cycloheximide cs – counter-screen hit for Shiga toxin inhibitors, cycloheximide. max response, %. cell reporter, cycloheximide protein synthesis inhibition counterscreen. AID 2314. actives 12% (n = 300,000); in the data active means max response mostly above about 13%, no sharp cut-off; inactive means mostly below about 14%; further: read at 38.3 µM for the half of the compounds with a filed dose; 0% is about no effect
# Shiga inhibitor – blocks Shiga toxin action in Vero cells; inhibition, % at 38.7 µM; Vero cells, Shiga toxin protein synthesis inhibition reporter; AID 2315; actives 9.2% (n = 290,000); in the data active means inhibition mostly above about 28%, no sharp cut-off; inactive means mostly below about 43%; further: 0% is about no effect
# SARS PLpro yeast – SARS-CoV PLP inhibition in yeast. S. cerevisiae expressing SARS-CoV PLpro, growth rescue. AID 485353. Potency, µM (highest dose often 32.9 µM), without a hit: at the top dose activity, positive = growth rescue, hits mostly activators. actives 0.19% (n = 330,000); further: potency means the concentration at half of the fitted maximal effect; 0% is about no effect; nearly all actives have a fitted effect of over 55% in size
# * = called active by the depositor; u = inconclusive; x = not tested or not shown; + = active, no number; [ ] = another dose, or the depositor's remark. Unless noted, the call rests on the fitted dose curve.
SMILES,NS1 function inh,Pf growth 96h,Pf growth 48h,Cycloheximide cs,Shiga inhibitor,SARS PLpro yeast
COc1ccccc1CNCC(=O)Nc1ccc(C(F)(F)F)cc1,u,0%,114%,-2,4,-2%
COc1cc(C(=O)OCC#N)ccc1OCc1c(C)noc1C,-2%,u,-29%,-1,11,0%
CC(C)COc1nc2ccccc2nc1C(C#N)C(=O)NC1CCCCC1 (stereo not drawn),14%,u,x,-2,-4,-8%
COc1ccc2[nH]c3c(NCCCN4CCCC4=O)ncnc3c2c1,9%,5%,1%,5,38,7%
COC(=O)CCC(NC(=O)c1cc(C)oc1C)C(=O)OC (stereo not drawn),3%,10µM*,12%,2,-4,23%
OCCOc1ccc(C2=NCCO2)cc1,-1%,7%,14%,15*,58,6%
Cc1c(N(C)C(=O)C2CCCN2S(=O)(=O)c2ccccc2)c(=O)n(-c2ccccc2)n1C (stereo not drawn),-2%,2.3µM*,1%,1,2,1%
CCC(O)c1ccccc1 (stereo not drawn),x,-10%,0%,-7,18,x
COc1cc(NC(=O)c2cc(S(=O)(=O)N3CCc4ccccc43)cn2C)cc(OC)c1OC,-20%,2%,12µM*,9,-3,0%
OC[C@@H]1O[C@@H](Oc2ccc(O)cc2)[C@H](O)[C@@H](O)[C@@H]1O,x,x,x,-2,8,x
CCN(CC)C(=O)CSc1nnc(CNc2ccc(F)cc2)o1,-6%,u,5%,9,-7,-1%
Cc1ccc(-c2cn(-c3ccccc3)c(SCC(N)=O)n2)cc1C,-24%,6%,39%,37*,43*,-11%
COc1ccccc1C(=O)N(NC(=O)Oc1ccccc1)C(C)(C)C,5%,13%,-5%,-1,-4,-9%
COc1cc2c(cc1OC)-c1cc3ccc(OC)c(OC)c3c[n+]1CC2,x,0.17µM*,0.19µM*,x,x,x
CCN(CC)CCOc1c(Br)ccc2c1sc1nc3n(c(=O)c12)CCC3,-31%,13µM*,u,-4,1,0%
O=C(COC(=O)c1ccc(CNS(=O)(=O)c2ccc(F)c(Cl)c2)cc1)NCC1CCCCC1,-2%,18%,14%,0,-5,-4%
CSc1nnc(NC(=O)c2ccc3c(c2)OCO3)s1,-4%,264%,147%,48*,69*,-4%
CCOC(=O)N1CCC(Nc2nc3ccccc3nc2NS(=O)(=O)c2ccc(Cl)cc2)CC1,-83%,x,-85%,30*,96*,-12%
CCOC(=O)C(O)C1CCc2c([nH]c3ccc(C)cc23)C1=O (stereo not drawn),0%,42%,u,25*,50,3%
O=C(O)COCC(=O)Nc1ccc(-n2cnnn2)cc1,x,59%,19%,-3,-5,2%
c1ccc(C(c2ccccc2)c2nc(-c3cccnc3)no2)cc1,-31%,u,u,-3,-4,-40%
Cc1ccc(OCc2nc(-c3ccccc3)no2)cc1,-9%,80%,95%,45*,84*,2%
COc1ccc(-n2nc(C(=O)NCC(=O)N3CCN(c4ccccc4F)CC3)c3ccccc3c2=O)cc1OC,7%,u,u,25*,22,1%
N=C1/C(=C/c2ccc(OCc3ccccc3F)cc2)C(=O)N=C2SC(CC(=O)N3CCOCC3)=NN12,-49%,-5%,8%,23*,85*,-9%
OCc1ccccc1,x,6µM*,5.4µM*,x,x,x
SMILES,NS1 function inh,Pf growth 96h,Pf growth 48h,Cycloheximide cs,Shiga inhibitor,SARS PLpro yeast
CCCCc1nc2cc(Cl)ccc2o1,-6%,u,23%,-2,-5,0%
O=C(c1ccc(Cl)c(S(=O)(=O)Nc2ccccc2C(=O)N2CCc3ccccc3C2)c1)N1CCc2ccccc2C1,u,u,10µM*,1,-17,-3%
Cc1cc(C)n2nc(SCc3cccc(F)c3)nc2n1,-6%,u,-3%,2,26,-2%
COc1ccc(O)c(/C=N/N2CCCCC2)c1,0%,221%,192%,54*,83*,3%
O=C(c1ccc2c(c1)OCO2)C1CCCN(Cc2ccc(OC(F)F)cc2)C1 (stereo not drawn),1%,10µM*,25%,0,-6,-4%
CCOC(=O)c1cccc(NC(=O)/C=C/c2cccc([N+](=O)[O-])c2)c1,-8%,183%,24%,8,15,3%
CC(=O)Nc1ccccc1OC(=O)N(C)C,-4%,x,13%,-5,-7,10%
COc1ccc2[nH]cc(CCNS(=O)(=O)c3ccc(C)cc3)c2c1,-4%,1%,9%,-1,8,0%
CN(C1CCCCC1)S(=O)(=O)c1ccc(S(=O)(=O)N2CCCC2)cc1,-28%,1.7µM*,u,-4,19,-3%
COc1cccc(N2C(=O)Nc3ccc(Br)cc3C2(O)C(=O)NCCN(C)C)c1 (stereo not drawn),-2%,16%,-3%,-6,-5,-1%
CCN(CC)S(=O)(=O)c1ccc(OC)c(NC(=O)C2CC(=O)N(c3ccc(C)cc3)C2)c1 (stereo not drawn),-3%,21%,u,-6,-4,0%
COCc1cc(=O)n2[nH]cc(-c3ccccc3)c2n1,-3%,-18%,30%,19*,x,5%
CCC(O)CNC(=O)NC(=C(Cl)Cl)c1ccc(C)c(F)c1 (stereo not drawn),-4%,-26%,u,-2,-5,10%
CC(C(=O)N1CCc2ccccc21)N(C)CC(=O)Nc1ccccc1Cl (stereo not drawn),x,17µM*,u,x,x,5%
CCc1ccc(NC(=O)c2cnccn2)cc1,-13%,-5%,481%,38*,55*,-8%
CN(C[C@H](c1ccccc1)N(C[C@H](Cc1ccccc1)N(CCc1ccccc1)N=O)N=O)N=O,10%,12µM*,u,-2,-9,0%
O=c1c(-c2n[nH]c(=S)n2-c2ccccc2)cccn1Cc1cccc(Cl)c1,x,3%,79%,-3,10,-1%
CCOC(=O)N1CCC(NC(=O)c2ccc3c(Cl)c4c(nc3c2)CCCC4)CC1,27%,-12%,-30%,-2,-13,-17%
Cn1c(N)c(C(=O)COC(=O)C2CCCN2C(=O)c2cccs2)c(=O)n(C)c1=O (stereo not drawn),5%,38%,32%,1,-12,0%
O=C(c1cc2ccccc2o1)N1CCN(c2ccccn2)CC1,5%,13µM*,4.7µM*,-1,-15,0%
CCOc1ccc2[nH]c3c(NCC(C)C)ncnc3c2c1,-4%,1.7µM*,2.3µM*,33*,59*,1%
O=C(c1cccc(N2C(=O)C3CC=CCC3C2=O)c1)N1CCCc2ccccc21 (stereo not drawn),x,0%,11%,36*,74*,1%
Oc1ccc(Nc2nc3ccccc3nc2Nc2ccc(O)cc2)cc1,4%,x,x,14*,40,7%
